We go through 1 molecule from the supplement of paper PMC12067093, “Discovery and optimisation of a covalent ligand for TRIM25 and its application to targeted protein ubiquitination” (Chemical Science, 2025).

Of roughly 21,000 targets only a part is listed; those with the largest changes were picked by preference.

The target in the test is SLTM_Q9NWH9_107_KHEADELSGDASVEDDAFIKDCELENQEAHEQDGNDELK (UniProt Q9NWH9). Kind of test: probe-labelled cysteine peptide fold change vs DMSO (competition) (log2 fold change); higher = less target engagement (more negative = stronger competition). To be noted: THP-1, incubation time: 4 h.
Sequence of UniProt Q9NWH9 (Q9NWH9 whole entry, looked up): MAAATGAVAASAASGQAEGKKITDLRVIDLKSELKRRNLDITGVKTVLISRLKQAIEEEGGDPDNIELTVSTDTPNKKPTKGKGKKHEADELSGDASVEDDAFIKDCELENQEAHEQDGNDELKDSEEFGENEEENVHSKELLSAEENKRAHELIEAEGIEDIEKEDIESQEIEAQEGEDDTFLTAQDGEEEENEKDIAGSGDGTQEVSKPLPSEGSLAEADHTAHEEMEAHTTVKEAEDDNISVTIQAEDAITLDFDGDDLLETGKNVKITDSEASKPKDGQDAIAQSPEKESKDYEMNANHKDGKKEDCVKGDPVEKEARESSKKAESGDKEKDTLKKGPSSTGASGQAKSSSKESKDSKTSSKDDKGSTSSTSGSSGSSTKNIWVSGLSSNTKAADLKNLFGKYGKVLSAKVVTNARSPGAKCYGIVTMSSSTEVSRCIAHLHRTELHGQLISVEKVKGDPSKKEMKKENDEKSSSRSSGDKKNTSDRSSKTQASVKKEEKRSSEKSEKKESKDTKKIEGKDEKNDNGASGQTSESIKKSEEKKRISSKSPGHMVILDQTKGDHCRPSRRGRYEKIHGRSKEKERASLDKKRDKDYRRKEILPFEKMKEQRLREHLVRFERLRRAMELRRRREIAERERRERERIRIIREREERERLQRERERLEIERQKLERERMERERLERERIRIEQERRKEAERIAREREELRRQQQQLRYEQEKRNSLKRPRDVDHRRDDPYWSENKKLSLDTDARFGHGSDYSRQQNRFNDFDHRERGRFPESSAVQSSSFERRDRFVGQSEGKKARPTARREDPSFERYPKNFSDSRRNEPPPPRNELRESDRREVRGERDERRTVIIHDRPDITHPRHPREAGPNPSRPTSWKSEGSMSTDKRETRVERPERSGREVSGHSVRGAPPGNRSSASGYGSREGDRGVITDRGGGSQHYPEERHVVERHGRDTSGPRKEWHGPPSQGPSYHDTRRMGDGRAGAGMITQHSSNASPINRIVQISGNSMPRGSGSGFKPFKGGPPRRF
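Note: competitive profiling in live THP-1 cells: cysteine peptides tagged with an iodoacetamide desthiobiotin (IA-DTB) probe, intensity after compound treatment relative to DMSO-treated cells.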

In the case of `Cc1cc(C(=O)N2CCCN(C(=O)CCl)CC2)ccc1-c1ccccc1` [compound 10], the “probe-labelled cysteine peptide fold change” value was 0.0217 (10 µM) and -1.37 (50 µM).
